Assay outcomes (PubChem)
MLLE-PAM2 inh: inhibitors of PABP1 MLLE–PAM2 peptide binding, primary screen, biochemical, fluorescence polarization, FITC-PAM2, GST-MLLE; AID 588489, 2011; inhibition, % at 20 µM; 360,000 tested, 0.36% active; Polyadenylate-binding protein 1 (Homo sapiens), P11940; in the data active = inhibition above about 35%, passing the limit was not always enough
Target sequence (P11940 whole entry, looked up): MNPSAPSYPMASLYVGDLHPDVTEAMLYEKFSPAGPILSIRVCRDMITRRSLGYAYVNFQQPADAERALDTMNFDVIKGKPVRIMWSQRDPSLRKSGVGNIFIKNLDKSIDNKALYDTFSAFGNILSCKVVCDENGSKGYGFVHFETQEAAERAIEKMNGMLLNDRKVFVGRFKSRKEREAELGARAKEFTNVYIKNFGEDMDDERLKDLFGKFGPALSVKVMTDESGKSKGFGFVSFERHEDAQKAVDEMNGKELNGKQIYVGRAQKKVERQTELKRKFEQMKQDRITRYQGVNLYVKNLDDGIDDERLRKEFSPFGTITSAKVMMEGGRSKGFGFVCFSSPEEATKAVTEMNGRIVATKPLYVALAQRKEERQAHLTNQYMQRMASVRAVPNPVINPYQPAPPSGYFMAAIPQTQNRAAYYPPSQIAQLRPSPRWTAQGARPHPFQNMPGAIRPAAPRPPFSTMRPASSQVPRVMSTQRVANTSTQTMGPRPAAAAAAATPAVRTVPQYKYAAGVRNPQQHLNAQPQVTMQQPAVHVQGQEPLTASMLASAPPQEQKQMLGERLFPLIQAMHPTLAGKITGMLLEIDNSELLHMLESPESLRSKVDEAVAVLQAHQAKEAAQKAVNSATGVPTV
CRFBP-R2 block: antagonists of CRF-BP/CRF-R2 complex, primary screen, cell-based, HEK293, calcium dye fluorescence, uHTS; CRF-induced calcium fluorescence; 350,000 tested, 0.59% active; AID 588475, 2011; inhibition, % at 11.8 µM;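 active = inhibition of the ligand-induced calcium signal above about 50% at the single tested concentration, limit read from the data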
PABP polyA inh: PABP poly(A) RNA binding inhibitors, primary screen, biochemical, fluorescence polarization, uHTS; 290,000 tested, 1% active; inhibition, % at 35 µM; AID 2014, 2009; Polyadenylate-binding protein 1 (Homo sapiens), P11940;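 note: calls also rest on retests at 20 µM and on dose response follow-up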
eIF4H FP inh: human eIF4H binding inhibitors, primary screen, translation initiation inhibitor project, biochemical, uHTS, fluorescence polarization; Eukaryotic translation initiation factor 4H (Homo sapiens), Q15056; AID 2012, 2009; eIF4H fluorescence polarization binding assay; 290,000 tested, 0.94% active; inhibition, % at 35 µM;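 note: calls also rest on retests at 20 µM and on dose response follow-up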
PHOSPHO1 block: PubChem AID 1565; recombinant PHOSPHO1, absorbance phosphatase assay; inhibition, % at 13.3 µM; 290,000 tested, 1.1% active; in the data active = inhibition above about 60%
Hits are given with their value; - = inactive; ? = inconclusive; . = no result given; + = active, no number. In the library only some 2.6% were active in any assay of this set; here they are far more common. Unless noted, the rule behind the calls is not given here.

SMILES	MLLE-PAM2 inh	CRFBP-R2 block	PABP polyA inh	eIF4H FP inh	PHOSPHO1 block
CCCC(=O)NC(=S)Nc1sc2c(c1C(N)=O)CCC2	-	-	+	-	-
COc1ccc(C(C(=O)NC2CCCCC2)N(Cc2cccs2)C(=O)Cc2c[nH]c3ccccc23)cc1OC (centres undefined)	-	52	-	-	-
CCCCN1CC(=O)N2[C@H]3c4cc(Cl)ccc4OC[C@@H]3[C@H](c3ccccc3)[C@]2(C)C1=O	-	-	.	.	.
CC1=C(C(=O)N(C(C)C)C(C)C)CC(CC(=O)NCCCCc2ccccc2)C(=O)N1Cc1ccc(C(C)(C)C)cc1 (centres undefined)	-	.	.	.	.
O=C1NNC(c2ccccc2)=N/C1=C\c1ccco1	-	-	50	-	-
COc1ccccc1NS(=O)(=O)c1cc(C(=O)N2CCCCCCC2)ccc1C	-	-	.	.	.
Cc1cccc(S(=O)(=O)C(C#N)c2nc3ccccc3nc2N2CCCC2)c1 (centres undefined)	-	-	122	122	-
Oc1ccc(Br)cc1C=Nc1cccn2cc(-c3ccccc3)nc12	39.8	-	-	-	-
Nc1cc(-c2cccc(Br)c2)nn1Cc1ccccc1	-	-	-	+	-
CC(=O)c1c(C)[nH]c(C(=O)OCC(=O)c2ccc(Br)cc2)c1C	-	-	.	.	.
CC1(C(=O)NS(=O)(=O)c2ccc3c(c2)CCO3)CCN1C(=O)c1ccccc1CCc1ccccc1 (centres undefined)	-	.	.	.	.
O=C(OCc1csc(-c2ccccc2)n1)c1cccs1	-	-	-	-	63
COc1ccccc1NC(=S)NCc1ccco1	-	-	-	-	62
CCC(C)[C@H](NC(=O)[C@@H]1CSC2c3ccccc3C(=O)N21)C(=O)NC1CCCC1 (some centres undefined)	-	-	-	-	-
O=C1CSC(c2ccccc2F)N1c1cc(Cl)ccc1O (centres undefined)	-	53	-	-	-
COc1ccccc1NC(=O)COC(=O)Cn1c(C)csc1=O	-	-	.	.	.
O=C(Nc1ccc2c(c1)OCO2)C1Cc2c(-c3ccc(Cl)cc3)ccnc2O1 (centres undefined)	-	.	.	.	.
Nc1nc(SCc2ccc(Cl)cc2Cl)c2ncn(C3OC(CO)C(O)C3O)c2n1 (centres undefined)	-	-	.	.	.
CN(C)C(=O)c1cccc(-c2csc(N3CCC(C(N)=O)CC3)n2)c1	.	-	.	.	.
COc1ccc(NC(=O)c2cc(-c3cc(F)ccc3OC(C)C)n[nH]2)c(C)c1	-	.	.	.	.
Cc1cnc(CNC(=O)CC2C(=O)NCCN2Cc2cccc(F)c2F)cn1 (centres undefined)	-	-	53	81	-
COc1ccc(C(=O)COC(=O)c2cccnc2SC)cc1	-	78	-	-	-
O=C(NC(=S)Nc1c(Cl)ccc2nsnc12)c1ccccc1F	-	58	.	.	-
CCOC(=O)C(C#N)=CN1CCNc2ccccc21	-	-	.	.	.
Cc1ccc(Cn2c(SCC(=O)N/N=C/c3ccc(C)o3)nc3ccccc32)cc1	-	-	-	-	91
SMILES	MLLE-PAM2 inh	CRFBP-R2 block	PABP polyA inh	eIF4H FP inh	PHOSPHO1 block
COc1ccccc1Nc1nc2c(s1)CCC2	-	-	-	-	76
CC(C)(C)c1cn(-c2ccc(F)cc2)c(=S)[nH]1	-	-	-	-	69
COc1ccc2nc(N3CCCCC3)c(C#N)cc2c1	40	-	-	-	-
CC(=O)NC(C)(c1ccccc1)c1nc(-c2ccc(F)c(Cl)c2)cs1 (centres undefined)	-	.	.	.	.
CCN1CCN(C(=S)c2ccc(O)cc2)CC1	-	-	-	-	-
COc1ccc(NC(=O)CSc2nnc3n2CCCCC3)cc1OC	-	-	.	.	.
Cc1ccc(S(=O)(=O)N2CCN(C(=O)c3cc(S(=O)(=O)N4CCOCC4)c(Cl)cc3Cl)CC2)cc1	-	-	.	.	.
Cc1cc(-c2csc(N)n2)c(C)n1Cc1ccco1	-	-	-	?	61
COC(=O)C1=C(CS(=O)(=O)c2ccccc2)NC(=O)NC1c1ccc(OC)c(OC)c1 (centres undefined)	-	-	-	-	-
Clc1ccc(C2Nc3cccc4cccc(c34)N2)cc1Cl	-	-	50	55	-
Cc1cccc(-c2nnc(SCC(=O)c3ccc(O)cc3O)n2C)c1	-	-	-	-	-
Cc1c(NC2=C(Cl)C(=O)N(c3ccccc3Cl)C2=O)c(=O)n(-c2ccccc2)n1C	-	53	-	-	-
Cc1[nH][nH]c(=O)c1C(c1ccc(-c2cccc(Cl)c2)o1)c1c(C)[nH][nH]c1=O	-	-	-	-	-
Cc1cc(-c2sccc2C)nc(-n2cccc2)n1	-	-	44	?	-
Cc1ccc(S(=O)(=O)c2nc(-c3cccs3)oc2SCC(N)=O)cc1	-	-	-	-	60.3
COc1ccc(N/C=C\C(=O)c2ccc(Br)cc2)cc1OC	-	-	-	71	-
COc1ccc(-c2ccc(C(=S)N3CCN(C(C)=O)CC3)o2)cc1	-	-	-	-	85.4
O=C1CN(C(=O)/C=C/c2ccco2)c2ccccc2N1	-	-	-	71	-
COc1ccc(C(=O)OCC(=O)N(C)C2CCS(=O)(=O)C2)cc1S(=O)(=O)N(C)Cc1ccccc1 (centres undefined)	-	109	.	.	.
O=C(NN1C(=O)C2CC=C(Cl)CC2C1=O)c1ccncc1 (centres undefined)	-	-	9.7	?	-
CN1CCN(c2nc3ccccc3nc2C(C#N)S(=O)(=O)c2ccccc2)CC1 (centres undefined)	.	-	?	?	-
COc1ccc[nH]c1=O	-	-	-	-	-
CCn1c(-c2cc(-c3cccc(OC)c3)nc3ccccc23)n[nH]c1=S	-	-	-	-	92.2
Nc1ccc(Oc2ccc3c(c2)OCO3)cc1	-	-	-	-	61
C#CCSc1nc(C)cc(C(=O)OCC)c1C#N	-	82	-	-	-
SMILES	MLLE-PAM2 inh	CRFBP-R2 block	PABP polyA inh	eIF4H FP inh	PHOSPHO1 block
CCCCOC(=O)c1ccc(N)cc1	-	-	118	+	-
COc1cccc(CN2CCNC(=O)C2CC(=O)NCc2cn3cccc(C)c3n2)c1OC (centres undefined)	-	-	-	-	-
CCn1c(SCc2c(Cl)cccc2Cl)nc2nc3c(cc2c1=O)CCCC3	-	-	.	.	.
Cc1ccc([C@H]2C[C@@H](n3cc(-c4ccc(F)cc4)nn3)[C@H](O)CN2C(=O)C2CCCCC2)cc1	-	-	.	.	.
CN(C)CCSc1nnc2sc3ccccc3n12	-	-	-	-	-
O=c1oc(-c2ccccc2)c(-c2ccccc2)c2ccccc12	-	-	.	.	.
CCOC(=O)c1c(-c2ccccc2)csc1NC(=O)c1cc(S(=O)(=O)N2CCOCC2)ccc1C	-	-	-	-	-
